Source: PubChem
Rows were chosen to be rich in hits. Some 21% of all compounds tested hit in one or more screens of this group.
RORg inh: qHTS for inhibitors of ROR gamma transcriptional activity; Nuclear receptor ROR-gamma (Mus musculus), P51450; Drosophila S2 Gal4-RORgamma UAS-luciferase reporter, 20 h; Potency, µM (top dose mostly 53.6 µM), usual class: inhibitors; 310,000 compounds, 5.4% hits; AID 2551, 2010; further: nearly all actives have a fitted effect of over 60% in size
Target sequence (P51450 whole entry, looked up, the tested form may be a part): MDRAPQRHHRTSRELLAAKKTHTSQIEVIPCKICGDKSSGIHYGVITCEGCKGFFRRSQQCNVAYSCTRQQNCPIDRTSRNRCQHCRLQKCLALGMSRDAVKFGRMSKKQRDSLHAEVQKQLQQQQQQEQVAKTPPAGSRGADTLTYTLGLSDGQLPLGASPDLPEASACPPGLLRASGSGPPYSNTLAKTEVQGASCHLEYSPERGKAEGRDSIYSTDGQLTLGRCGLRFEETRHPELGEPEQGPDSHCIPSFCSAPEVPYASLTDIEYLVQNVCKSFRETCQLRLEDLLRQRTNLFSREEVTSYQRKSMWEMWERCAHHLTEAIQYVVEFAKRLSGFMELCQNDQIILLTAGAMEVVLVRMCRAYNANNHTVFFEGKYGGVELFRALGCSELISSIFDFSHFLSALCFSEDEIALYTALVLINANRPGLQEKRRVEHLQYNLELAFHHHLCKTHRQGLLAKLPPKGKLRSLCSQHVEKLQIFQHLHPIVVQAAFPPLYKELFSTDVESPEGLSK
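ROR gamma transcriptional activity was tracked as Gal4-UAS luciferase output in stably transfected Drosophila Schneider cells, with compound added 1 hr before 700 uM copper sulfate induction and a 20 hr ambient-temperature incubation.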
VP16 counter: VP16 counterscreen qHTS for inhibitors of ROR gamma transcriptional activity | Drosophila S2 Gal4-VP16 UAS-luciferase, luminescence, 20 h | Potency, µM (titrated, usually from 53.6 µM), most hits filed as inhibitors | 310,000 compounds, 3.5% hits | AID 2546, 2010;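 further: Gal4-VP16 expression switched on by copper sulfate through the metallothionein promoter; nearly all actives have a fitted effect of over 50% in size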
IL-1B inflam inh: qHTS for Inhibitors of Inflammasome Signaling: IL-1-beta AlphaLISA Primary Screen | THP-1 LPS/ATP IL-1B secretion, AlphaLISA, 16 h; active compounds read low | activity change, % at 57.5 µM | 360,000 compounds, 4.7% hits; in the data active means activity change below about -50%; inconclusive means mostly about -30% to -49%
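THP-1 cells pretreated 1 hr with compounds (up to 57.5 uM final), then stimulated with LPS (250 ng/mL final) plus ATP (1.25 mM final); secreted IL-1B measured by AlphaLISA after 16 hr, decreased signal indicating inhibition.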
TDP1 cell noCPT: qHTS for Inhibitors of human tyrosyl-DNA phosphodiesterase 1 (TDP1): qHTS in cells in absence of CPT; Potency, µM (doses to about 46.2 µM), most hits filed as inhibitors; 420,000 compounds, 15% hits; DT40 Tdp1-/- hTDP1 cells, no CPT, ATP luminescence, 48 h; AID 686978, 2013; further: nearly all actives have a fitted effect of over 55% in size
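Luminescent ATP content (CellTiter-Glo) served as the growth readout. Knockout chicken DT40 cells expressing human TDP1 were exposed to compounds without camptothecin for a minimum 48 hr at 37 °C.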
ELG1 DNA repair: qHTS screen for small molecules that inhibit ELG1-dependent DNA repair in human embryonic kidney (HEK293T) cells expressing luciferase-tagged ELG1; Potency, µM (series often up to 46.1 µM), actives largely listed as inhibitors; 330,000 compounds, 2.3% hits; HEK293T ELG1-luciferase reporter, luminescence, 16 h; DNA damage induced by 5-fluorouridine; further: nearly all actives have a fitted effect of over 55% in size
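In this reporter screen, reduction of luminescence relative to DMSO vehicle indicated activity. Compounds and 5-fluorouridine were added together to 2,000 cells per well, incubated for 16 hr at 37 °C, then developed with ONE-Glo.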
TDP1 cell CPT: qHTS for Inhibitors of human tyrosyl-DNA phosphodiesterase 1 (TDP1): qHTS in cells in presence of CPT. 420,000 compounds, 12% hits. Potency, µM (top dose mostly 46.2 µM), most hits filed as inhibitors. chicken DT40 Tdp1-/-;hTDP1 cells + 20 nM CPT, ATP luminescence, 48 h; further: nearly all actives have a fitted effect of over 55% in size
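Cell growth measured by CellTiter-Glo luminescence after a minimum 48 h, 37 C compound exposure with 20 nM CPT in Tdp1-knockout DT40 cells stably expressing hTDP1, seeded 400/well; qHTS titration format.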
Of the large screens only hits and unclear results are named; the others gave an inactive call. Unless noted, the call rests on the fitted dose curve; in most records, active means well fitted curve in the direction sought with a large enough effect; inconclusive means small, poorly fitted or top-dose-only effect, or another doubt; inactive means no such curve, though single readings can be large; an effect the other way counts as inactive or inconclusive.

Cc1cc(C)c(S(=O)(=O)Nc2ccc3oc4c(c3c2)CCCC4)cc1C	TDP1 cell noCPT inconclusive, TDP1 cell CPT 16µM (no result: RORg inh, VP16 counter, IL-1B inflam inh, ELG1 DNA repair)
COc1ccc(-c2cc(-c3ccccc3)c(C#N)c(S(C)(=O)=O)n2)cc1	RORg inh inconclusive, IL-1B inflam inh -96, TDP1 cell noCPT inconclusive, ELG1 DNA repair inconclusive, TDP1 cell CPT inconclusive
Cc1ccc(Sc2ccc(CO)cc2[N+](=O)[O-])cc1	TDP1 cell noCPT inconclusive
CC1(C(=O)NS(=O)(=O)c2ccc(Cl)cc2)CCN1C(=O)c1cccc(F)c1 (stereo unspecified)	none (no result: RORg inh, VP16 counter, ELG1 DNA repair)
O=C(c1cc(-c2ccccc2)nc2ccccc12)N1CCCC1	none
CN(C)CCCCl	none (no result: IL-1B inflam inh, TDP1 cell noCPT, ELG1 DNA repair, TDP1 cell CPT)
COC(=O)c1ccc(C)c(NC(=O)c2nn(C)c(=O)c3ccccc23)c1	none
O=C(O)c1cc(-c2c[nH]c3ccccc23)nc2ccc3ccccc3c12	ELG1 DNA repair inconclusive
COC(=O)C1=C(C)N(Cc2ccccc2)C(=NCc2ccccc2)N[C@H]1c1cccc(F)c1	RORg inh inconclusive, TDP1 cell noCPT 8.2µM, TDP1 cell CPT 16µM
Cc1cccc(N=C2C(=O)Nc3c(Cl)cccc32)c1	TDP1 cell noCPT 29µM, ELG1 DNA repair inconclusive, TDP1 cell CPT inconclusive
C=CCN(CC=C)Cc1c(C)[nH]c2ccc(C(=O)OCC)cc2c1=O	none
COc1ccccc1/C=N/NC(=O)c1ccc2c(c1)OCO2	RORg inh inconclusive, ELG1 DNA repair inconclusive
COc1cc2c(NC3CCN(C)CC3)nc(N3CCCN(C)CC3)nc2cc1OCCN(C)CCN(C)C	none (no result: RORg inh, VP16 counter, IL-1B inflam inh, ELG1 DNA repair)
Cc1cc(C)n(CCC(=O)N/N=C/c2ccc(O)cc2O)n1	RORg inh inconclusive, TDP1 cell noCPT 23µM, ELG1 DNA repair inconclusive, TDP1 cell CPT inconclusive
COc1ccc2nc(SCC(N)=O)cc(C)c2c1	none
Nc1nnc(SCC(=O)c2ccco2)s1	none
CCn1nc(C)cc1C(=O)NC1CC(C)(C)Cc2c1cnn2-c1cccc(F)c1 (stereo unspecified)	RORg inh inconclusive, TDP1 cell noCPT 16µM, TDP1 cell CPT 21µM
COC(=O)C1(C(=O)OC)CC(CO)C(=O)[C@H]1c1ccccc1 (stereo partly specified)	none (no result: IL-1B inflam inh, TDP1 cell noCPT, ELG1 DNA repair, TDP1 cell CPT)
COc1ccc(CCn2c(N)c(S(=O)(=O)c3cccs3)c3nc4ccccc4nc32)cc1OC	IL-1B inflam inh -55, TDP1 cell noCPT inconclusive, ELG1 DNA repair inconclusive, TDP1 cell CPT inconclusive
O=C(Cn1cnc2nc3c(cc2c1=O)CCCC3)Nc1ccc(F)cc1Cl	none (no result: RORg inh, VP16 counter, IL-1B inflam inh, ELG1 DNA repair)
Oc1ccc(Br)cc1C1Nc2ccccc2S1 (stereo unspecified)	ELG1 DNA repair inconclusive
CCN(CC)c1ccc(NC(=O)c2ccccn2)cc1S(=O)(=O)Nc1ccccc1OC	TDP1 cell noCPT 21µM, TDP1 cell CPT 16µM (no result: RORg inh, VP16 counter)
COc1ccc(-c2nc3cc(C(C)C)ccc3o2)cc1NC(=O)c1ccccc1[N+](=O)[O-]	TDP1 cell noCPT 10.3µM, TDP1 cell CPT 8.2µM (no result: RORg inh, VP16 counter, IL-1B inflam inh, ELG1 DNA repair)
COc1ccccc1CNC(=O)C1CCC1	none
COc1ccc(-n2cc(CNCCN3CCOC3=O)c(-c3ccccc3Cl)n2)cc1	TDP1 cell CPT inconclusive
